In the supplement of paper PMC6607015:
Where a name gives a salt, the structure may show the parent alone.

What was measured:
Settings in all cases: compound concentration in added solution (µM; 5 µl added to 20 µl cells): 10; 18 h
A431 [1] = test: LBPA endosome anti-LBPA integrated intensity (sum per cell), Z-score; higher = more LBPA staining
How it was run: (§1)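 Four 20× images per well were taken of HeLa MZ or A431 cells that had been seeded at 3,500 per well in 20 µl onto 5 µl of 10 µM compound solution in duplicate 384-well imaging plates. Before imaging, cells were incubated 18 h, fixed in 4% PFA and stained with 6C4 anti-LBPA antibody, filipin, propidium iodide and CellTracker green. Values are Z-scores normalised in AcuityXpress from MetaXpress-derived per-cell integrated LBPA or filipin intensity, either whole-cell or within LBPA endosomes.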

HeLa MZ [2] = test: as above
How it was run: as §1

A431 [3] = test: whole-cell filipin (free cholesterol) integrated intensity, Z-score; higher = more cholesterol staining
How it was run: as §1

HeLa MZ [4] = test: as above
How it was run: as §1

A431 [5] = test: filipin (cholesterol) integrated intensity within LBPA endosomes, Z-score; higher = more cholesterol in LBPA endosomes
How it was run: as §1

HeLa MZ [6] = test: as above
How it was run: as §1

| SMILES | LBPA endosome anti-LBPA integrated intensity (z-score) (A431 [1]) | LBPA endosome anti-LBPA integrated intensity (z-score) (HeLa MZ [2]) | whole-cell filipin (z-score) (A431 [3]) | whole-cell filipin (z-score) (HeLa MZ [4]) | filipin (z-score) (A431 [5]) | filipin (z-score) (HeLa MZ [6]) |
| --- | --- | --- | --- | --- | --- | --- |
| CN1CCC[C@@H]1CCO[C@](C)(c1ccccc1)c1ccc(Cl)cc1 [Clemastine fumarate] | 2.28 | 0.882 | 0.619 | -0.348 | 2.73 | 1.84 |
| CC1(C)OC(=O)NC1=O [Dimethadione] | -0.345 | 0.802 | -0.303 | -0.0416 | -0.341 | -0.341 |
| CCOC(=O)n1ccn(C)c1=S [Carbimazole] | -0.395 | 0.106 | -0.405 | -0.308 | -0.513 | -0.531 |
| C#C[C@]1(O)CC[C@H]2[C@@H]3CCC4=CC(=O)CC[C@@H]4[C@H]3CC[C@@]21C [Norethindrone] | -0.462 | -0.0403 | -0.665 | -0.306 | -0.425 | -0.487 |
| NC(=O)NC1NC(=O)NC1=O (stereo not drawn) [Allantoin] | -0.71 | -1.01 | -1.02 | -0.573 | -0.456 | -0.604 |
| CC1(C)S[C@@H]2[C@H](NC(=O)[C@H](N)c3ccc(O)cc3)C(=O)N2[C@H]1C(=O)O [Amoxicillin] | -0.419 | 0.0287 | -0.393 | -0.0853 | -0.524 | -0.539 |
| CC[C@]12CCCN3CCc4c(n(c5ccccc45)[C@@](O)(C(=O)OC)C1)[C@@H]32 [Vincamine] | -0.234 | 0.384 | -0.552 | -1.23 | -0.453 | -0.216 |
| Cc1cccc(Nc2ccncc2S(=O)(=O)NC(=O)NC(C)C)c1 [Torsemide] | -0.347 | -0.115 | 0.00281 | 0.228 | -0.452 | -0.394 |
| CC[C@H](C)[C@H](N)C1=N[C@H](C(=O)N[C@@H](CC(C)C)C(=O)N[C@H](CCC(=O)O)C(=O)N[C@H](C(=O)N[C@H]2CCCCNC(=O)[C@H](CC(N)=O)NC(=O)[C@@H](CC(=O)O)NC(=O)[C@H](Cc3cnc[nH]3)NC(=O)[C@@H](Cc3ccccc3)NC(=O)[C@H]([C@@H](C)CC)NC(=O)[C@@H](CCCN)NC2=O)[C@@H](C)CC)CS1 [Bacitracin] | -0.168 | 0.277 | -0.0253 | 0.293 | -0.368 | -0.388 |
| CCN(CC)CCN[C@@H](C(=O)OCCC(C)C)c1ccccc1 [Camylofine chlorhydrate] | -0.334 | 0.886 | -0.446 | -0.605 | -0.28 | 0.0537 |
| CN(C)CCOC(c1ccccc1)c1ccccc1 [Diphenhydramine hydrochloride] | -0.431 | -0.0117 | -0.136 | -0.63 | -0.485 | -0.0904 |
| CCn1cc(C(=O)O)c(=O)c2cc(F)c(N3CCNCC3)nc21 [Enoxacin] | -0.309 | -0.0536 | 0.119 | 0.315 | -0.364 | -0.345 |
| CCN(CC)C(=O)c1ccc(O)c(OC)c1 [Ethamivan] | -0.477 | -0.0996 | -0.452 | 0.274 | -0.43 | -0.268 |
| CCCCOC(=O)c1ccc(O)cc1 [Butylparaben] | -0.425 | -0.532 | -0.203 | -0.161 | -0.376 | -0.449 |
| Clc1ccccc1C(c1ccccc1)(c1ccccc1)n1ccnc1 [Clotrimazole] | -0.44 | 0.655 | -0.0982 | 0.216 | -0.276 | -0.063 |
| O=C(NCCN1CCOCC1)c1ccc(Cl)cc1 [Moclobemide] | -0.577 | -0.12 | -0.751 | -0.413 | -0.499 | -0.447 |
| COc1ccc(-c2cc(=O)c3c(O)cc(O[C@@H]4O[C@H](CO[C@@H]5O[C@@H](C)[C@H](O)[C@@H](O)[C@H]5O)[C@@H](O)[C@H](O)[C@H]4O)cc3o2)cc1O [Diosmin] | -0.501 | -0.4 | -0.678 | -0.378 | -0.518 | -0.715 |
| NC(=O)c1cccnc1 [Nicotinamide] | -0.398 | -0.64 | -0.512 | -0.013 | -0.419 | -0.499 |
| c1cnc(N2CCN(Cc3ccc4c(c3)OCO4)CC2)nc1 [Piribedil hydrochloride] | 0.161 | 1.95 | 0.544 | 1.93 | -0.00283 | 1.55 |
| CC(C(=O)O)c1cccc(Oc2ccccc2)c1 (stereo not drawn) [Fenoprofen calcium salt dihydrate] | -0.519 | -0.608 | -0.389 | -0.428 | -0.476 | -0.491 |
| O=c1[nH]c(=O)n([C@H]2C[C@H](O)[C@@H](CO)O2)cc1I [Idoxuridine] | -0.506 | 0.506 | -0.368 | 0.357 | -0.479 | -0.063 |
| CO[C@@]1(NC(=O)CSCC#N)C(=O)N2C(C(=O)O)=C(CSc3nnnn3C)CS[C@@H]21 [Cefmetazole sodium salt] | -0.329 | 0.139 | -0.215 | -0.0972 | -0.434 | -0.479 |
| Clc1ccc(C(Cn2ccnc2)OCc2c(Cl)cccc2Cl)c(Cl)c1 (stereo not drawn) [Isoconazole] | -0.0559 | 1.26 | -0.00171 | -0.264 | 0.0343 | 0.0567 |
| NC(=O)OCC(O)COc1ccc(Cl)cc1 (stereo not drawn) [Chlorphensin carbamate] | -0.6 | -2.23 | -1.05 | -0.894 | -0.514 | -0.697 |

| SMILES | LBPA endosome anti-LBPA integrated intensity (z-score) (A431 [1]) | LBPA endosome anti-LBPA integrated intensity (z-score) (HeLa MZ [2]) | whole-cell filipin (z-score) (A431 [3]) | whole-cell filipin (z-score) (HeLa MZ [4]) | filipin (z-score) (A431 [5]) | filipin (z-score) (HeLa MZ [6]) |
| --- | --- | --- | --- | --- | --- | --- |
| CN(C)CCCO[C@@H]1[C@H]2OC(C)(C)O[C@H]2O[C@@H]1[C@H](O)CO [Amiprilose hydrochloride] | -0.365 | -0.384 | -0.0258 | -0.369 | -0.415 | -0.492 |
| CNCCC=C1c2ccccc2C=Cc2ccccc21 [Norcyclobenzaprine] | 3.26 | 2.08 | 1.91 | 1.02 | 3.06 | 3.6 |
| CC[C@H]1OC(=O)[C@H](C)[C@@H](O[C@H]2C[C@@](C)(OC)[C@@H](O)[C@H](C)O2)[C@H](C)[C@@H](O[C@@H]2O[C@H](C)C[C@H](N(C)C)[C@H]2O)[C@](C)(O)C[C@@H](C)[C@@H]2N[C@@H](COCCOC)O[C@H]([C@H]2C)[C@]1(C)O [Dirithromycin] | -0.436 | -0.0354 | -0.786 | -0.252 | -0.507 | -0.38 |
| Cc1cn[nH]c1 [Fomepizole] | -0.605 | -0.603 | -0.686 | -0.874 | -0.557 | -0.633 |
| Cc1ncc([N+](=O)[O-])n1CC(C)O (stereo not drawn) [Secnidazole] | -0.291 | -0.288 | -0.203 | -0.327 | -0.374 | -0.579 |
| CCN[C@H]1CN(CCCOC)S(=O)(=O)c2sc(S(N)(=O)=O)cc21 [Brinzolamide] | -0.542 | -0.00126 | -0.549 | -0.378 | -0.517 | -0.377 |
| CCCOc1ccccc1-c1nc2[nH]nnc2c(=O)[nH]1 [Zaprinast] | -0.577 | -0.755 | -0.471 | 0.00218 | -0.519 | -0.401 |
| c1ccc([C@H]2CN3CCSC3=N2)cc1 [Levamisole hydrochloride] | -0.398 | 0.59 | -0.758 | -0.886 | -0.52 | -0.182 |
| N=C(N)NCc1cccc(I)c1 [Iobenguane sulfate] | -0.605 | -1.1 | -0.881 | -0.23 | -0.54 | -0.449 |
| CCCCN1CCCCC1C(=O)Nc1c(C)cccc1C (stereo not drawn) [Bupivacaine hydrochloride] | -0.317 | -0.117 | -0.729 | -0.969 | -0.543 | -0.511 |
| COc1cc(Cc2cnc(N)nc2N)cc(OC)c1OC [Trimethoprim] | -0.479 | -0.434 | -0.787 | -0.667 | -0.515 | -0.558 |
| CC(C)(C)NCC(O)c1ccc(O)c(CO)c1 (stereo not drawn) [Salbutamol] | -0.288 | -0.311 | 0.022 | -0.307 | -0.535 | -0.499 |
| Cc1cc(CC(=O)O)n(C)c1C(=O)c1ccc(Cl)cc1 [Zomepirac sodium salt] | -0.359 | 0.635 | -0.277 | 0.00846 | -0.413 | -0.439 |
| COC(=O)[C@H]1[C@H]2C[C@@H]3c4[nH]c5cc(OC)ccc5c4CCN3C[C@H]2C[C@@H](OC(=O)c2cc(OC)c(OC)c(OC)c2)[C@@H]1OC [Reserpine] | 3.11 | 2.24 | 2.19 | 1.75 | 2.34 | 1.96 |
| COc1ccc2[nH]c([S+]([O-])Cc3ncc(C)c(OC)c3C)nc2c1 (stereo not drawn) [Omeprazole] | -0.534 | -0.664 | -0.421 | -0.0929 | -0.508 | -0.373 |
| Cc1ccccc1N1C(=O)c2cc(S(N)(=O)=O)c(Cl)cc2NC1C (stereo not drawn) [Metolazone] | -0.495 | -0.0744 | -0.881 | 0.441 | -0.436 | -0.348 |
| Cc1nnc(NS(=O)(=O)c2ccc(N)cc2)s1 [Sulfamethizole] | -0.497 | -0.619 | -0.626 | -0.62 | -0.469 | -0.463 |
| COc1cc(C)nc(-n2nc(C)cc2OC)n1 [Epirizole] | -0.401 | -0.156 | -0.543 | -1.08 | -0.458 | -0.525 |
| CC(Cc1cccc(C(F)(F)F)c1)NCCOC(=O)c1ccccc1 (stereo not drawn) [Benfluorex hydrochloride] | -0.077 | -0.59 | -0.118 | 0.0685 | -0.352 | -0.573 |
| OCCN1CCN(CCCN2c3ccccc3Sc3ccc(C(F)(F)F)cc32)CC1 [Fluphenazine dihydrochloride] | 2.14 | 0.746 | -0.522 | 0.27 | 2.23 | 3.52 |
| COc1cc(NC(C)CCCN)c2ncccc2c1 (stereo not drawn) [Primaquine diphosphate] | -0.0886 | 0.528 | -0.291 | -0.377 | -0.187 | 0.116 |
| Nc1cc(N2CCCCC2)nc(N)[n+]1[O-] [Minoxidil] | -0.316 | -0.257 | -0.274 | 0.345 | -0.426 | -0.263 |
| Cc1onc(-c2c(F)cccc2Cl)c1C(=O)N[C@@H]1C(=O)N2[C@@H]1SC(C)(C)[C@@H]2C(=O)O [Flucloxacillin sodium] | -0.384 | 0.147 | -0.112 | -0.558 | -0.348 | -0.62 |
| CC(C)(Oc1ccc(C2CC2(Cl)Cl)cc1)C(=O)O (stereo not drawn) [Ciprofibrate] | -0.486 | -0.255 | -0.125 | -0.278 | -0.419 | -0.482 |
